Screens: PubChem BioAssay, National Center for Advancing Translational Sciences (NCATS)
LmPK inhibitor: inhibitors of Leishmania mexicana pyruvate kinase | Q27686 | purified LmPK, Kinase-Glo ATP luminescence, 1 h | Potency, µM (series often up to 57.5 µM), inactives show top-dose activity change, negative = inhibition, usual class: inhibitors | 290,000 compounds, 0.37% hits; note: potency is the fitted concentration of half-maximal effect; % is set by controls: 0 for no effect and ±100 for the full control effect
Target sequence (Q27686 whole entry, looked up): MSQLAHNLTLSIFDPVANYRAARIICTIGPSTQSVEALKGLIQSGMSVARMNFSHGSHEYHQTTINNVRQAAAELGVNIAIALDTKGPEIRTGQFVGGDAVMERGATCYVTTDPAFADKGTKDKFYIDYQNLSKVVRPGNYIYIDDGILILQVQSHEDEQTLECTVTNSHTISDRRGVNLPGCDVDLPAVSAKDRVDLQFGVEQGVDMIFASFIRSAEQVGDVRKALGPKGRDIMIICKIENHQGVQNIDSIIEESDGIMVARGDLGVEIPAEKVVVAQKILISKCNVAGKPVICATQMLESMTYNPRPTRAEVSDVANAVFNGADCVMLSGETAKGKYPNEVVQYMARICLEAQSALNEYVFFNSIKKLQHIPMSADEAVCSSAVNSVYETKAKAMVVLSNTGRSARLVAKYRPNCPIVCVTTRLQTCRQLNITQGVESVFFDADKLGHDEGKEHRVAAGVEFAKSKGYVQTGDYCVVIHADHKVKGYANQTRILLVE
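In 50 mM imidazole pH 7.2 with 7 mM MgCl2, LmPK (0.1 nM) turned over PEP (0.5 mM) and ADP (0.1 mM) for 1 h at room temperature. Luciferase read-out of ATP.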
FBPA Giardia inh: blocks Giardia fructose-bisphosphate aldolase activity | 290,000 compounds, 0.71% hits | A8B2U2 | Potency, µM (titrated, usually from 59.6 µM), for the others: at the top dose activity, negative = inhibition, actives largely listed as inhibitors | purified Giardia FBPA; note: potency is the fitted concentration of half-maximal effect; % is set by controls: 0 for no effect and ±100 for the full control effect; nearly all actives have a fitted effect of over 55% in size
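40 nM FBPA preincubated 10 min at RT with compound (up to 57.5 uM final), then substrate plus GAPDH/TPI/NAD/arsenate coupling and diaphorase/resazurin added. Fluorescence read after 20 min at RT, 525/598 nm.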
Shiga toxin inh: Shiga toxin inhibition | inhibition, % at 38.7 µM | Vero cells, Shiga toxin protein synthesis inhibition reporter | 290,000 compounds, 9.2% hits; in the data active = inhibition mostly above about 28%, no sharp cut-off; inactive = mostly below about 43%; note: 0% is about no effect
Cycloheximide cs: counter-screen hit for Shiga toxin inhibitors, cycloheximide; 300,000 compounds, 12% hits; cell reporter, cycloheximide protein synthesis inhibition counterscreen; AID 2314; max response, %; in the data active = max response mostly above about 13%, no sharp cut-off; inactive = mostly below about 14%; note: read at 38.3 µM for the half of the compounds with a filed dose; 0% is about no effect
NS1 inh: inhibitors of influenza NS1 protein function; Potency, µM (doses to about 46.1 µM), without a hit: at the highest dose activity, positive = more growth; 270,000 compounds, 0.4% hits; AID 2326; calls by dose curve; note: potency is the fitted concentration of half-maximal effect; actives are rising curves; nearly all actives have a fitted effect of over 50% in size
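Recovery from NS1-induced slow growth read by OD600 in budding yeast switched to galactose assay medium (pH 6.0, -URA) at 1:100 dilution. Compound 23 nl per well; the matching strain lacking NS1 serves as control.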
* hit, by the source's call; ? = inconclusive; . = no result shown; [ ] = another dose, or the depositor's remark. Shown are actives, neighbours in structure and some others; about 14% of the full set was active somewhere. Unless noted, calls come from the whole dose curve; as a rule, active = well fitted curve in the direction sought with a large enough effect; inconclusive = small, poorly fitted or top-dose-only effect, or another doubt; inactive = no such curve, though single readings can be large; an effect the other way counts as inactive or inconclusive.

SMILES	LmPK inhibitor	FBPA Giardia inh	Shiga toxin inh	Cycloheximide cs	NS1 inh
CC(=O)N(C)c1ccc(NC(=O)Nc2ccc(C)c(C)c2)cc1	4%	-9%	31	12*	-12%
C=CCN(c1ccccc1)S(=O)(=O)c1cccc(C(=O)N2CC(C)CC(C)C2)c1 (centres undefined)	2%	.	4	-2	-24%
CN=c1scc(-c2ccccc2Br)n1/N=C/c1ccc[nH]1	-4%	-26%	86*	29*	.
CC(C)(O)c1cc(=O)sc2nc3ccccc3n12	-26%	0%	70*	32*	-9%
COCCSc1nnc(NC(=O)COc2ccc3c(c2)OCO3)s1	1%	-8%	13	-5	-34%
O=C(COC(=O)COc1ccccc1)Nc1cccc([N+](=O)[O-])c1	1%	-3%	-13	2	0%
Cc1cccc(C)c1NC(=O)CN(C)C(=O)c1ccc(COc2ccccc2)cc1	11%	4%	40	20*	8%
c1ccc2nc3c(nc2c1)sc1nc2ccccc2n13	6%	2%	7	-5	-1%
N/C(=N\OC(=O)COc1ccccc1Cl)c1ccccn1	-22%	-2%	65*	45*	-10%
COc1ccccc1N1C(=O)C(Cl)=C(Nc2ccccc2O)C1=O	0%	-21%	103*	32*	.
COc1ccc(-n2[nH]c3c4c(ncc3c2=O)CCCCC4)cc1	.	7%	14	-3	.
Nc1ccc(N2CCN(c3ccc(Cl)c(Cl)c3)CC2)cc1	8%	1%	24*	4	?
Cc1ccc(NC(=O)c2ccc(Cl)nc2)cc1	0%	-10%	140*	34*	-5%
O=C(COC(=O)/C=C/c1ccc2c(c1)OCO2)NC1CC1	-1%	4%	32	8	-28%
CC(=O)OC[C@@H]1O[C@@H](O/N=C2/C[C@@H](O)[C@@H](O)[C@@H]3[C@@H]4C(=O)N(Cc5ccc6c(c5)OCO6)C(=O)[C@H]4CC[C@H]23)[C@H](OC(C)=O)[C@H](OC(C)=O)[C@@H]1OC(C)=O	.	0%[12.9 µM]	.	.	.
C/C(=N\NC(=O)c1ccccc1)c1c(O)n(Cc2ccccc2)c(=O)[nH]c1=O	1%	?	101*	52*	-4%
COc1ccc(OC)c(NC(=O)c2cc(OC(C)=O)cc(C(=O)Nc3cc(OC)ccc3OC)c2)c1	19%	5%	.	-4	12%
Cc1ccccc1OCC(=O)Nc1ccc(N2CCN(C)CC2)c(Cl)c1	-1%	-11%	85*	29*	-3%
Cc1ccc(-n2ccc(=O)c(C(=O)Nc3ccc(S(=O)(=O)Nc4nccs4)cc3)n2)cc1	-1%	-11%	-13	-4	-5%
CC(C)C(=O)Nc1cc2c3c(c1)CCC(=O)N3CCC2	-3%	-11%	-11	7	7%
Cc1cc(C)c(NC(=O)Nc2ccccc2)c(Cl)c1	2%	0%	23	7	14%
CCOC(=O)c1c(C)[nH]c(C)c1S(=O)(=O)NCc1cc(C)ccc1C	11%	1%	-2	2	9%
CCCNC(=O)C(=O)N/N=C/c1cccs1	-8%	4%	15	21*	0%
CC(C)c1ccc(CNNC(=O)c2ccccc2)cc1	-5%	12%	75*	52*	-2%
COc1ccc(/C=C2\SC(=O)N(CCNC(=O)Cc3coc4cc(OC)ccc34)C2=O)cc1	0%	-3%	14	9	16%
Cc1nc2ccc(NC(=O)c3ccc(=O)[nH]c3)cc2s1	6%	6%	19	-6	-8%
COc1cc(CCC(=O)Nc2c(C(=O)N3CCN(c4ccccc4)CC3)oc3ccccc23)on1	9%	-10%	-9	-3	-21%
